Source: the supplement of paper PMC10105736

Assays:
Assay in all cases: MAPPIT interaction score (arbitrary units); higher = stronger binary interaction signal, active = hit call of the paper;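 active = MAPPIT score above the 99th percentile of random reference set scores in the same batch; inactive = at or below it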
[1] = molecular target: Arc1; conditions: MAPPIT configuration: N-N
Method: (§1)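 MAPPIT in HEK293T cells: Drosophila bait and prey ORFs (from the FlyBi ORF collection) were co-transfected in quadruplicate, with two wells stimulated by erythropoietin. Interaction-dependent JAK-STAT activation was read out with a STAT-responsive firefly luciferase reporter. Positive calls use the 99th percentile of random reference set (RRS) scores within each batch […]. Batches Dvs01 and Dvs02 used the N-N configuration and Dvs04 the N-C configuration. Pairs come from FlyBi screens, CuraGen, DPiM, Finley Y2H, Lit-BM-16, Lit-BS-16 and RRS.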

[2] = molecular target: CG34382; conditions: MAPPIT configuration: N-N; pair source set: Curagen_high_conf
Method: as §1

[3] = molecular target: CG8441; conditions: MAPPIT configuration: N-N; pair source set: Lit-BS-16
Method: as §1

[4] = molecular target: Pbgd; conditions: MAPPIT configuration: N-N; pair source set: DPIM
Method: as §1

[5] = molecular target: ATPsynCF6L; conditions: MAPPIT configuration: N-C; pair source set: screen_3
Method: as §1

[6] = molecular target: CG13643; conditions: MAPPIT configuration: N-C; pair source set: screen_3
Method: as §1

[7] = molecular target: Dpm3; conditions: MAPPIT configuration: N-C; pair source set: screen_3
Method: as §1

[8] = molecular target: NaPi-T; conditions: MAPPIT configuration: N-C; pair source set: screen_4
Method: as §1

[9] = molecular target: Pdk1; conditions: MAPPIT configuration: N-N; pair source set: Curagen_high_conf
Method: as §1

[10] = molecular target: ATPsyndelta; conditions: MAPPIT configuration: N-C; pair source set: screen_4
Method: as §1

[11] = molecular target: CG15572; conditions: MAPPIT configuration: N-C; pair source set: screen_4
Method: as §1

[12] = molecular target: CG42659; conditions: MAPPIT configuration: N-C; pair source set: screen_3
Method: as §1

[13] = molecular target: Polr3E; conditions: MAPPIT configuration: N-C; pair source set: screen_4
Method: as §1

Measured: MAPPIT interaction score
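Further: HEK293T cells with Epo stimulation, STAT-responsive firefly luciferase reporter, fold induction versus unstimulated cells divided by the larger fold induction of two negative controls lacking either bait or prey.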

B1: Arc1 (protein)
chain: MAQLTQMTNEQLRELIEAVRAAAVGAAGSAAAAGGADASRGKGNFSACTHSFGGTRDHDVVEEFIGNIETYKDVEGISDENALKGISLLFYGMASTWWQGVRKEATTWKEAIALIREHFSPTKPAYQIYMEFFQNKQDDHDPIDTFVIQKRALLAQLPSGRHDEETELDLLFGLLNIKYRKHISRHSVHTFKDLLEQGRIIEHNNQEDEEQLATAKNTRGSKRTTRCTYCSFRGHTFDNCRKRQKDRQEEQHEE
active: [1]; pair source set: screen_1 4.55 | [1]; pair source set: screen_2 3.68
inactive: [2] 0.00338 | [3] -0.34 | [4] 0.22

B2: Mst57Da (protein)
chain: MKFLALFVTLLVVLALVSAQKSQNTNHNVIVIGAKKPGAAPAAAAAAAPAAPPAAAPAAAPAAPEAGLADAPAES
inactive: [5] 0.192 | [6] -0.565 | [7] 0.043 | [8] 1.02 | [9] -0.52

B3: Crk (protein)
chain: MDTFDVSDRNSWYFGPMSRQDATEVLMNERERGVFLVRDSNSIAGDYVLCVREDTKVSNYIINKVQQQDQIVYRIGDQSFDNLPKLLTFYTLHYLDTTPLKRPACRRVEKVIGKFDFVGSDQDDLPFQRGEVLTIVRKDEDQWWTARNSSGKIGQIPVPYIQQYDDYMDEDAIDKNEPSISGSSNVFESTLKRTDLNRKLPAYARVKQSRVPNAYDKTALKLEIGDIIKVTKTNINGQWEGELNGKNGHFPFTHVEFVDDCDLSKNSTEIC
inactive: [10] 2.72 | [11] 0.475 | [12] 0.17 | [13] 2.44
